Screening results as filed in PubChem.
mHTT CaM bind: mutant huntingtin-calmodulin interaction inhibitors – biochemical, AlphaScreen, primary screen; P42858; AID 1671202, 2021; AlphaScreen His-mHTT/GST-CaM binding, luminescence; inhibition, % at 15 µM; 3.6% of 190,000 active;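 also: 0% = both proteins with DMSO and 100% = one protein alone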
Pf apPOL inh: Pf-apPOL inhibitors, biochemical, fluorescence; 0.25% of 210,000 active; Plasmodium falciparum apicoplast DNA polymerase (apPOL); inhibition, % at 10 µM; Recombinant Pf-apPOL, molecular beacon fluorescence, 1.5 h
An asterisk follows results filed as active; . = no result given; + = active, no number. Sampled rows, rich in hits. Any-hit rate of the full collection: about 3.6%. Rule as the data show it: active = inhibition above about 50%; inactive = the rest.

SMILES	mHTT CaM bind	Pf apPOL inh
O=C(CSc1nnc(CNC(=O)c2c(F)cccc2Cl)o1)Nc1nc2ccccc2s1	1	-8
N#CC1=C(N)C(C#N)(C#N)C(c2cccc([N+](=O)[O-])c2)C2CCCC=C12 (stereo not drawn)	53*	7
COc1ccccc1NC(=O)N1CCc2cn(C)c3cccc(c23)C1	51*	-1
O=C(NCCCN1CCN(c2ccccc2)CC1)C1(n2cccc2)CCCCC1	36	-10
COc1ccc(CCNc2ccc(C)cc2)cc1	71*	-4
CCNC(=O)C(C)N1CCN(c2cccc(OC)c2)CC1 (stereo not drawn)	2	-3
CCN(CC)CCN(C)CC1CC=CCC1 (stereo not drawn)	7	5
COCCN=C1Nc2ccccc2NC12CCCN(C(=O)c1cc(F)ccc1F)C2 (stereo not drawn)	18	-4
CCN(CC)CCN(C)C1CCN(C)CC1	-6	-2
O=C(NCc1cnccn1)c1cccnc1N1CCNC(c2ccccc2)C1 (stereo not drawn)	5	0
CCC1=NN(C(=O)c2ccc(Cl)cc2)C(O)(c2ccc(Br)cc2)C1 (stereo not drawn)	85*	-12
O=C1C=CC(=NS(=O)(=O)c2ccc(F)cc2)C=C1	50*	-9
CCN1CCN(C(=O)CCC2CCCN(C(=O)Nc3cccc(F)c3)C2)CC1 (stereo not drawn)	18	-6
CCn1c(C2CCN(S(=O)(=O)c3cc(F)cc(F)c3)C2)nc2ccncc21 (stereo not drawn)	2	-3
CCN(CC)CCNC(=O)c1cc2n(n1)CCCN(Cc1ccccc1)C2=O	-5	-2
O=C(c1ccccn1)N1CC(c2nc(-c3cccc(Cl)c3)no2)C1	-7	-8
CCOc1cccc(OCCCN2CCCCC2)c1	4	-4
O=C(NCc1ccccc1)Nc1cccc(-c2ccc(N3CCCC3)nn2)c1	85*	-52
COc1ccc(CNC(=O)C2CC(=O)N(c3ccc4c(c3)CCN4C(C)=O)C2)cc1 (stereo not drawn)	0	-2
CSc1ccc(N2CC(c3nnc(NC(=O)Cc4cccs4)o3)CC2=O)cc1 (stereo not drawn)	14	-3
C=CCSc1nnc2c(n1)OC(c1ccc(OC)cc1)N(C(C)=O)c1ccccc1-2 (stereo not drawn)	37	2
CC(C)c1ccc(S(=O)(=O)N=C2C=CC(=O)C=C2)cc1	86*	1
N#Cc1c(-c2ccccc2)cc(-c2cccs2)nc1Br	-9	-4
Cc1ccc(-c2ncc(NC(=O)c3ccccc3C)cn2)cc1	-6	1
CCc1ccc(S(=O)(=O)Nc2ccc(O)cc2)cc1	1	-6
SMILES	mHTT CaM bind	Pf apPOL inh
COc1cccc(N2C(=O)C(=Cc3ccc(O)c(O)c3)SC2=S)c1	98*	-60
Cc1cc(C)n(CC(=O)N2CCCC2c2nc(-c3ccccc3)n[nH]2)n1 (stereo not drawn)	-4	-9
COCc1snnc1C(=O)OC	.	-2
COc1cc(OC)cc(C(=O)Nc2nc(CC(=O)O)cs2)c1	-4	-7
CC(C)OCCCNC(=O)c1ccc2c(c1)nc1n2CCCCC1	-2	3
COc1ccc2nc(SCC3CC3(Cl)Cl)[nH]c2c1 (stereo not drawn)	-9	0
Cc1ccc(CNc2ccc(-c3nc(-c4ccccc4)no3)cn2)cc1	-7	2
O=S(=O)(c1ccc2c(c1)CCC2)N1CCC(c2noc(-c3cccc(F)c3)n2)CC1	1	-4
Cn1nc(C(=O)NCc2ccc(Cl)cc2)c2c1CCN(C(=O)CC1CCCC1)C2	41	3
COc1cc(OC)c2c(-c3ccccc3)cc(=O)oc2c1C(CCN1CCOCC1)c1ccc2c(c1)OCO2 (stereo not drawn)	84*	-5
CCn1ccc2oc(C)c(C(=O)N3CCN(c4cccc(Cl)c4)CC3)c2c1=O	94*	3
O=C1NC2(CCN(C(=O)NC3CCCCC3)CC2)Nc2c(Cl)cccc21	1	-4
O=C1S/C(=C\c2ccc(F)cc2)C(=O)N1CNc1cccc(Cl)c1	21	-4
CCn1nccc1C(=O)N1CCCC2(C1)Nc1ccccc1NC2=NCc1ccccc1 (stereo not drawn)	36	-11
COc1ccccc1N1CCN(C(=O)c2sc3nc(C)[nH]c(=O)c3c2C)CC1	-1	-6
Clc1ccc2c(c1)C1C=CCC1C(c1cccc3ccccc13)N2 (stereo not drawn)	65*	.
COc1ccc(OC)c(-c2ncnn2-c2cccc(Cl)c2C)c1	0	-2
CCN1c2cc(F)ccc2C(=O)NC12CCN(C(=O)c1cccc(Cl)c1)CC2	3	-5
N#CCCN(Cn1nnc2ccccc21)c1ccccc1	27	2
CN(Cc1ccccc1)Cc1cncc(-c2cc3ccccc3s2)c1	80*	-2
COc1ccccc1C=C1Oc2c(ccc3c2CN(Cc2ccccn2)CO3)C1=O	-2	-35
COC(=O)C(C)Oc1ccc2c(c1)OC(=Cc1ccc(OC)cc1OC)C2=O (stereo not drawn)	-29	-9
COC(=O)c1cc(Nc2ccccc2)c2cccc(OC)c2n1	-10	27
COc1cc(C2CC(c3ccccc3O)=NN2)ccc1O (stereo not drawn)	89*	3
CC(C)CNC(=O)N1CC(C(=O)N2CCCCC2)C2(CCOCC2)C1 (stereo not drawn)	2	2
SMILES	mHTT CaM bind	Pf apPOL inh
O=C(c1ccccc1)c1cc2cc(Br)ccc2o1	-13	-4
COc1ccc(Cl)cc1CN1CCN(c2ccc(N3C(=O)CCCC3=O)cc2[N+](=O)[O-])CC1	73*	-24
O=C(Nc1ccc(Nc2cc(-n3cccn3)ncn2)cc1)c1ccco1	100*	-31
CC(=O)C1=C(C)NC(SCC(N)=O)=C(C#N)C1c1ccc(F)cc1 (stereo not drawn)	0	0
CCc1ccc(C(=O)Nc2nnc3ccccn23)cc1	58*	-11
Cc1cccc(NC(=O)CN2C(=O)N/C(=C/c3cccc(C(F)(F)F)c3)C2=O)c1	4	-6
O=[N+]([O-])C(/C=C(\Cl)[N+](=O)[O-])=C(Nc1ccccc1)Nc1ccccc1	63*	-2
CN(C)CCN1C(=O)C(O)=C(C(=O)c2ccco2)C1c1cccs1 (stereo not drawn)	-12	2
COc1ccc2c(c1)c(=O)c1ccccc1n2CC(=O)Nc1cccc(C(F)(F)F)c1	54*	0
O=C1C(Nc2ccccc2)=C(N2CCCCC2)C(=O)c2ccccc21	24	8
O=C(NCCN1CCOCC1)c1cc2cn(C3CC3)cc2s1	2	0
N/C(=N\OC(=O)Oc1ccccc1)c1ccccn1	+	-3
O=C1NC(=O)C2C3C=CC(C3=C(c3ccccc3)c3ccccc3)C12 (stereo not drawn)	57*	-2
C=CCc1cc(/C=C2/C(=O)N(c3ccccc3)N=C2C)cc(OCC)c1O	49	8
CSc1ccc(/C=C2\NC(=O)N(CC(=O)Nc3cccc(C)c3)C2=O)cc1	-6	-4
CC(C)C(=O)NC1CCN(c2ccccc2C(=O)N2CCc3ccccc3C2)CC1	49	-37
Cc1ccc(-c2ccc(N3CCN(S(C)(=O)=O)CC3)nn2)cc1C	-8	-6
Cc1ccc(C2CC(c3ccccc3)=NN2C(=O)CN2CCOCC2)cc1 (stereo not drawn)	36	-6
CC(=O)NC(c1ccc(Cl)cc1Cl)c1cc(Cl)c2cccnc2c1O (stereo not drawn)	100*	-10
CCc1nnc(SCC(=O)Nc2ccc(Br)cc2)nc1CC	6	1
